High-throughput results as filed in PubChem BioAssay.
Rows were chosen to be rich in hits. Some 1.9% of all compounds tested hit in one or more screens of this group.
Ba/F3 V617F tox = reduced viability of JAK2V617F-dependent Ba/F3 cells, primary screen, JAK2V617F inhibitor project, cell-based, Ba/F3 EpoR-JAK2V617F, luminescence | ATP luminescence | inhibition, % at 5.6 µM | 220,000 tested, 1.1% active | AID 1446, 2008;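 active = inhibition above the campaign mean plus 3 SD over all tested compounds, cut at about 24% in these data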;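 note: cytokine-independent growth of Ba/F3 cells driven by EpoR plus mutant JAK2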
KLF5 inh = KLF5 expression inhibitors, primary screen, DLD-1 cells, luminescence | DLD-1 KLF5 promoter-luciferase reporter | inhibition, % at 5 µM | 290,000 tested, 0.23% active | AID 1700, 2009;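 active = inhibition above a per-plate limit of that plate's mean compound inhibition plus 3 SD, cut at about 60% in these data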;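 note: higher means less KLF5 promoter-driven luciferase light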
BaF3 parental = parental Ba/F3 cell viability inhibition, counter-screen for JAK2V617F inhibitor project, murine pro-B, CellTiter-Glo luminescence | 220,000 tested, 1.1% active | AID 1486, 2009 | inhibition, % at 5.6 µM | CellTiter-Glo ATP luminescence;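 active = inhibition above a per-campaign cutoff, the mean inhibition of all tested compounds plus 3 SD, cut at about 27% in these data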
IEC-6 cytotox = cytotoxicity in IEC-6 intestinal epithelial cells, primary screen, cytotoxicity control for KLF5 inhibitor project, cell-based, luminescence; IEC-6 cytotoxicity, luminescence viability; inhibition, % at 5 µM; 290,000 tested, 0.78% active
APP transl inh = inhibitors of APP translation via 5'UTR reporter, primary screen, APP 5'UTR luciferase, SH-SY5Y cells. AID 1285, 2008. inhibition, % at 2 µM. SH-SY5Y APP 5'UTR-luciferase reporter, luminescence. 190,000 tested, 0.82% active;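 active = inhibition above a set limit, derived from the sample mean plus 3 SD, cut at about 45% in these data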
IEC-6 tox confirm = cytotoxic compounds in IEC-6 epithelial cells, confirmation, cytotoxicity control, cell-based, luminescence; inhibition, % at 5 µM; shares compounds with IEC-6 cytotox; IEC-6 rat intestinal epithelial viability; 1,900 tested, 63% active; AID 1907, 2009
Large screens that a line does not name were inactive (follow-up assays come after a bar, where shown). Cut-off read from the data, not from the text of the source, unless noted: active = inhibition above about 22%; inactive = the rest.

CCn1cc(C(=O)NC2CCCc3c2cnn3-c2cccc(C)c2C)cn1 (stereo not given)	IEC-6 cytotox 22 (no result: Ba/F3 V617F tox, BaF3 parental, APP transl inh) | IEC-6 tox confirm inactive
COC(=O)c1cc(S(=O)(=O)NCC2CCN(CCc3cccs3)CC2)c[nH]1	none (no result: Ba/F3 V617F tox, BaF3 parental, APP transl inh)
O=C1C=C(Nc2ccc(Cl)cc2Cl)CC(c2ccco2)C1 (stereo not given)	BaF3 parental 47, IEC-6 cytotox 54 | IEC-6 tox confirm 48
O=C(N/N=C/c1cccs1)c1n[nH]c2c1CCCC2	none (no result: APP transl inh)
COc1ccc(S(=O)(=O)N2CCCOC2CNC(=O)C(=O)NCCc2ccco2)cc1C (stereo not given)	IEC-6 cytotox 28 (no result: Ba/F3 V617F tox, BaF3 parental, APP transl inh) | IEC-6 tox confirm inactive
NC(=S)NNc1c(F)c(F)c(F)c(F)c1F	Ba/F3 V617F tox 30, BaF3 parental 35, IEC-6 cytotox 49 | IEC-6 tox confirm inactive
O=C(COC(=O)C1CCN(S(=O)(=O)c2ccc3c(c2)OCCO3)CC1)Nc1cc(C(F)(F)F)ccc1Cl	none
O=C(NCc1ccc2c(c1)OCO2)c1nc(S(=O)(=O)Cc2ccccc2F)ncc1Cl	IEC-6 cytotox 35 (no result: Ba/F3 V617F tox, BaF3 parental, APP transl inh) | IEC-6 tox confirm inactive
Cc1cccc(NC(=O)C2CCN(S(=O)(=O)c3c(C)noc3C)CC2)c1	none (no result: Ba/F3 V617F tox, BaF3 parental, APP transl inh)
Cc1cccc2cc(C#N)c(SCC(=O)N3CC(=O)Nc4ccccc43)nc12	Ba/F3 V617F tox 85, BaF3 parental 89, IEC-6 cytotox 93, APP transl inh 96 | IEC-6 tox confirm 74
Cc1ccc(/C=N/NC(=O)c2n[nH]c3c2CCCC3)cc1	Ba/F3 V617F tox 93, BaF3 parental 93, IEC-6 cytotox 88 (no result: APP transl inh) | IEC-6 tox confirm 83
Cc1ccc(C(=O)CSc2nc3ccccc3c(=O)[nH]2)cc1C	none
COc1ccc(CN2CCN(CCC(C)C)C(CCO)C2)cc1Cn1cncn1 (stereo not given)	none
Cc1ccc(NC(=O)CCSc2nnc(C)o2)cc1	none (no result: Ba/F3 V617F tox, BaF3 parental, APP transl inh)
Cc1cc(C(=O)NNc2ccc(Cl)cc2)no1	IEC-6 cytotox 45 (no result: APP transl inh) | IEC-6 tox confirm inactive
Cc1cc(NC(=O)CSc2nnc(-c3ccccc3)o2)no1	IEC-6 cytotox 29 | IEC-6 tox confirm inactive
CCOC(=O)c1ccc(N2C(=O)c3n[nH]c(C)c3C2c2ccccn2)cc1 (stereo not given)	none
CCC(C)(C)n1nnnc1C(c1ccccc1F)N1CCN(C(=O)c2ccco2)CC1 (stereo not given)	none (no result: Ba/F3 V617F tox, BaF3 parental, APP transl inh)
COc1cc2ncnc(Nc3cccc(Cl)c3)c2cc1OC	none (no result: APP transl inh)
CCn1c(C)c(C)c2cc(C(=O)N3CCc4ccccc4C3)ccc21	IEC-6 cytotox 46 (no result: Ba/F3 V617F tox, BaF3 parental, APP transl inh) | IEC-6 tox confirm 30
O=C(N/N=C/C(Br)=C\c1ccccc1)c1n[nH]c2c1CCC2	Ba/F3 V617F tox 85, BaF3 parental 78, IEC-6 cytotox 75, APP transl inh 96 | IEC-6 tox confirm 82
CCC[C@@H](CNC)NC[C@H](Cc1ccccc1)NCCCCc1ccccc1	IEC-6 cytotox 24 (no result: Ba/F3 V617F tox, BaF3 parental, APP transl inh) | IEC-6 tox confirm 101
COCCN(C(=O)Nc1ccccc1OC)c1nc2ccccc2s1	IEC-6 cytotox 45 (no result: Ba/F3 V617F tox, BaF3 parental, APP transl inh) | IEC-6 tox confirm 31
CC(=O)N1CCOc2ccc(S(=O)(=O)NCCc3cccc(C)c3)cc21	none (no result: Ba/F3 V617F tox, BaF3 parental, APP transl inh)
Cc1cc(NC(=O)CSc2nc3c(C)cccc3cc2C#N)no1	IEC-6 cytotox 23 (no result: Ba/F3 V617F tox, BaF3 parental, APP transl inh) | IEC-6 tox confirm inactive
COc1cc2[nH]c(C(=O)Nc3ccc(F)cc3)cc2c(OC)c1OC	IEC-6 cytotox 57 (no result: Ba/F3 V617F tox, BaF3 parental, APP transl inh) | IEC-6 tox confirm 27
CC(/C=N/NC(=O)c1n[nH]c2c1CCC2)=C\c1ccccc1	Ba/F3 V617F tox 83, BaF3 parental 80, IEC-6 cytotox 86, APP transl inh 94 | IEC-6 tox confirm 62
COc1ccc(-c2ccc(CCC(=O)O)n2-c2ccccc2OC)cc1	IEC-6 cytotox 41 (no result: Ba/F3 V617F tox, BaF3 parental, APP transl inh) | IEC-6 tox confirm inactive
CCC[C@@H](CN[C@@H](CNC)C(C)C)NCCCCc1ccccc1	IEC-6 cytotox 44 (no result: Ba/F3 V617F tox, BaF3 parental, APP transl inh) | IEC-6 tox confirm 66
CCOc1ccc2nc(-c3ccccc3)[nH]c2c1	Ba/F3 V617F tox 71, BaF3 parental 54, IEC-6 cytotox 42 | IEC-6 tox confirm 30
CCOCCOC(=O)c1[nH]c2c(c1C)C(=O)CC(c1cc(OC)c(OC)c(OC)c1)C2 (stereo not given)	none (no result: Ba/F3 V617F tox, BaF3 parental, APP transl inh)
O=C(NNC(=O)c1ccc[nH]1)c1cc(Cl)cc(Cl)c1	none (no result: Ba/F3 V617F tox, BaF3 parental, APP transl inh)
Cc1ccccc1N1CCN(C2CCCN(C(=O)c3ccnn3C)C2)CC1 (stereo not given)	none (no result: Ba/F3 V617F tox, BaF3 parental, APP transl inh)
O=C(NCc1ccc2c(c1)OCO2)c1nc(S(=O)(=O)Cc2ccccc2)ncc1Cl	IEC-6 cytotox 24 (no result: Ba/F3 V617F tox, BaF3 parental, APP transl inh) | IEC-6 tox confirm inactive
Cc1ccc(NC(=O)CCC(=O)NNC(=S)Nc2ccccc2)c(C)c1	none
Cc1ccc(C)c(C(=O)CSc2nc3ccccc3c(=O)[nH]2)c1	IEC-6 cytotox 44 | IEC-6 tox confirm 48
CC1(C)CC(=O)C2=C(C1)NC(Nc1nc3ccccc3o1)=NC2c1ccccn1 (stereo not given)	IEC-6 cytotox 23 | IEC-6 tox confirm inactive
O=C(Nc1ccc(N2CCN(C(=O)c3ccccc3)CC2)cc1)c1ccc2c(c1)OCO2	Ba/F3 V617F tox 72, BaF3 parental 70, IEC-6 cytotox 26 | IEC-6 tox confirm inactive
C=CCn1c(SCC(=O)c2cccs2)nc2sc(CC)cc2c1=O	IEC-6 cytotox 30 | IEC-6 tox confirm 36
Cc1ccc(-n2nnnc2Sc2ccc(S(=O)(=O)NCCN(C)C)cc2[N+](=O)[O-])cc1	Ba/F3 V617F tox 96, BaF3 parental 68, IEC-6 cytotox 28 | IEC-6 tox confirm 47
CCC[C@H](CN[C@@H](CNC)[C@H](C)CC)NCCc1cc(C(F)(F)F)cc(C(F)(F)F)c1	IEC-6 cytotox 36 (no result: Ba/F3 V617F tox, BaF3 parental, APP transl inh) | IEC-6 tox confirm 57
Cn1c(=O)c(C(=O)NCc2ccc(Cl)cc2)c(O)c2ccccc21	none (no result: Ba/F3 V617F tox, BaF3 parental, APP transl inh)
CC(C(=O)N1CCOCC1)N1C(=O)c2cccc3cccc(c23)C1=O (stereo not given)	none
C/C(Cl)=C\C[N+](C)(C)CC(=O)OCCc1ccccc1	none (no result: APP transl inh)
Cc1ccc(OCC(=O)NNC(=O)C2CCCO2)c(C)c1 (stereo not given)	none
CCCCCOc1ccc(C(=O)NC(CCC)C(=O)O)cc1 (stereo not given)	none
CCC(=O)OCCNc1cc(SCCC(=O)OC)c2nonc2c1[N+](=O)[O-]	none
